Source: PubChem
The entries come from a sample that favours hits as a whole.
NS1 inh = influenza NS1 inhibition | Potency, µM (series often up to 46.1 µM), for the others: at the highest dose activity, positive = more growth | 0.4% of 270,000 active | AID 2326; calls by dose curve; further: potency means the concentration at half of the fitted maximal effect; actives are rising curves; nearly all actives have a fitted effect of over 50% in size
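OD600 was taken as the measure of yeast growth restored by compound in an NS1-expressing S. cerevisiae strain. Cells had been washed out of glucose medium and diluted 1:100 into galactose -URA medium, pH 6.0.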
Cruzain inh noDet = blocks cruzain activity in detergent-free assay. purified cruzain, Z-FR-AMC fluorescence, no detergent. Potency, µM, for inactives: max response, negative = inhibition, most hits filed as inhibitors. 2.3% of 200,000 active. AID 1476;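 further: potency means the concentration at half of the fitted maximal effect; plate controls were enzyme without inhibitor for no effect and buffer without enzyme for full effect; nearly all actives have a fitted effect of over 40% in size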
Target sequence (P25779 123-467 limits assumed): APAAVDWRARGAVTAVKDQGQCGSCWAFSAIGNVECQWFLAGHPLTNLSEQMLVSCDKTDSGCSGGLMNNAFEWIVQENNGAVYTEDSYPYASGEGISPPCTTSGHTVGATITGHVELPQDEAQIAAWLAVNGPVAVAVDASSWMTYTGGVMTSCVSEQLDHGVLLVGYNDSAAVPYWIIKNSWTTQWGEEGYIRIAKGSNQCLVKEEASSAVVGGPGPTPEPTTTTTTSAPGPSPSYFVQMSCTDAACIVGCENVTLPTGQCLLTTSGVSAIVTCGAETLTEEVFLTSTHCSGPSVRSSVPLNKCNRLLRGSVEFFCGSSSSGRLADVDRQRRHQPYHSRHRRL
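Detergent-free condition (0.00005% Triton X-100) in acetate buffer pH 5.5 with DTT. 1.5 nM enzyme and compound were pre-mixed 15 min, then 2 uM Z-FR-AMC substrate added; reaction progress from fluorescence change between first and third reads (60 s).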
Cruzain inh Det = blocks cruzain activity in presence of Triton detergent; Potency, µM, inactives show max response, negative = inhibition, hits mostly inhibitors; 0.43% of 200,000 active; P25779; purified cruzain, Z-FR-AMC fluorescence, 0.01% Triton;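 further: potency means the concentration at half of the fitted maximal effect; plate controls were neutral wells for no effect and buffer without enzyme for full effect; nearly all actives have a fitted effect of over 40% in size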
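Read-out: AMC fluorescence (360 nm excitation, 450 nm emission), four reads over 2 min, first-to-third difference used. Conditions: cruzain 1.5 nM, Z-FR-AMC 2 uM, pH 5.5 acetate, 5 mM DTT, 0.01% Triton X-100.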
NS1 inh valid = validation of influenza NS1 protein function inhibitors. shares compounds with NS1 inh. influenza NS1 function cell assay, 15-point titration. activity change, negative = inhibition, % at 32.9 µM. AID 492980. 1,400 tested, under 10 active; calls by dose curve; further: 0% is about no effect
Flu PR8 replic = reduces influenza A/PR/8/34 replication in MDCK cells | 30% of 95 active | shares compounds with NS1 inh | MDCK infected influenza A/PR/8/34, virus titer TCID50; stronger effect = lower value | virus titer (log TCID50), log10 TCID50 at 5 µM; call rule not given here
Starred values were filed as active, the others as inactive; ? = inconclusive; nt = no result shown; ! = a repeat was not active. Unless noted, the call rests on the fitted dose curve; in most records, active means well fitted curve in the direction sought with a large enough effect; inconclusive means small, poorly fitted or top-dose-only effect, or another doubt; inactive means no such curve, though single readings can be large; an effect the other way counts as inactive or inconclusive.

SMILES	NS1 inh	Cruzain inh noDet	Cruzain inh Det	NS1 inh valid	others
COc1cc(/C=N/NC(=S)N/N=C/c2cc(OC)c(OC)c(OC)c2)cc(OC)c1OC	11µM*	?	14µM*	18
COc1ccc(Nc2nc(NCc3ccco3)nc(N/N=C/c3ccc(O)cc3)n2)cc1	11µM*	-26%	-9%	?
Cc1[nH]c2ccccc2c1C(O)CN1CCN(c2cccc(C(F)(F)F)c2)CC1 (configuration not stated)	?	8%	-9%	?
O=C(Nc1ccccc1C(=O)OCc1cc(=O)n2ccsc2n1)c1cccc(F)c1	nt	10%	2%	nt
Cc1nnc(NC(=O)CSc2ncc(-c3ccccc3)[nH]2)s1	4.5µM*	nt	nt	7
Cc1ccc(NC(=O)COC(=O)c2ccc3c(c2)OCO3)cc1S(=O)(=O)N1CCCCC1	10µM*	?	-2%	6
Cc1cc(OCc2ccc(C(=O)NN=C3CCCC3)cc2)ccc1Cl	14µM*	?	-6%	?
COc1ccccc1C(=O)NNC(=S)NC(=O)c1sc2ccccc2c1Cl	?	10µM*	8%	?
COc1cccc(-c2nnc3sc(-c4ccccc4)nn23)c1	-9%	?	-8%	nt
Cc1ccc2c(c1)C(c1ccccc1)N(C(=O)C(C)C)CC(=O)N2 (configuration not stated)	?	5%	3%	29
O=C(Nc1cc(-c2nc3ccccc3o2)ccc1Cl)c1sc2c([N+](=O)[O-])cccc2c1Cl	nt	5%	0%	nt
Nc1nnc(SCC(=O)Nc2cccc3ccccc23)s1	-4%	nt	nt	nt
O=C(O)c1ccccc1-c1ccccc1C(=O)Nc1ccccc1-c1ccccc1	10µM*	nt	nt	36
CC1(C(=O)NC2CCCCC2)Cc2ccccc2C(=O)N1Cc1ccc(Cl)cc1 (configuration not stated)	nt	-1%	-1%	nt
COc1cc2c(cc1O)[C@@H](c1cc(O)c(O)c(OC)c1)[C@@](O)(C(=O)O)[C@@H](CO)[C@@H]2O	0%	-3%	3%	nt
Cc1ccc2nc(-c3cccc(S(=O)(=O)N4CCCC4)c3)cn2c1	?	nt	nt	2
CCC(=O)N1CC2(CC(c3cccc(NC(=O)CC(c4ccccc4)c4ccccc4)c3)=NO2)C[C@H]1C(N)=O (some centres not stated)	-5%	nt	nt	nt
Cc1ccc(OCC(=O)Nc2ccccc2C(=O)OCc2cc(=O)n3c(C)csc3n2)cc1	nt	3%	-1%	nt
CCN(CC)c1ccc(NC(=O)C2COc3ccc(OC)cc3C2)c(C)c1 (configuration not stated)	nt	19%	2%	nt
COCCn1c(=O)c(-c2ccc(Cl)cc2)nc2cnc(Oc3cccc(Cl)c3)nc21	nt	1%	-1%	nt
O=S(=O)(Nc1ccc(N2CCCCC2)cc1)c1ccccc1	?	-1%	-3%	?
COc1cccc2c1OCC/C2=N\NC(=O)COc1ccc(C)cc1	?	-16%	3%	-28
COc1ccc(NS(=O)(=O)c2ccc(N3CCCC3)c(NC(=S)Nc3ccc(SC(F)F)cc3)c2)cc1	8.9µM*	?	-11%	?
CC(C)c1ccc(NC(=O)COC(=O)[C@H](CCC(N)=O)NC(=O)c2ccc(F)cc2)cc1	1%	13%	?	nt
Cc1cccc(C(=O)Nc2ccc(NC(=O)Cc3ccc(Cl)cc3)cc2)c1	7%	?	1%	nt
SMILES	NS1 inh	Cruzain inh noDet	Cruzain inh Det	NS1 inh valid	others
COc1ccc(/C=C(\C#N)C(=O)Nc2cc(S(=O)(=O)N3CCOCC3)ccc2N2CCCC2)cc1	?	?	-17%	nt
CC(=O)N1CCN(C(=S)c2ccc(N(C)C)cc2)CC1	8%	12%	1%	nt
N#CNC(N)=Nc1ccc(Cl)cc1	-12%	-7%	0%	nt
O=[N+]([O-])c1ccc(N/N=C/c2cn(-c3ccccc3)nc2-c2ccccc2)cc1	?	?	4%	1
COc1ccccc1NC(=O)CSc1nc(O)cc(=O)n1-c1ccccc1OC	10µM*	0%	-24%	39
COc1ccc(CSc2nc(O)cc(=O)n2CC(C)C)cc1F	3.5µM*	nt	nt	?
CC(Sc1nnc(Nc2ccccc2)s1)C(=O)NC1CCCc2ccccc21 (configuration not stated)	12%	-12%	-10%	nt
Cc1cc(C)nc(Nc2n[nH]c(COc3ccc4ccccc4c3)n2)n1	2µM*	?	4%	15
COc1ccccc1NS(=O)(=O)c1cccc(C(=O)N/N=C/c2c(C)nn(-c3ccccc3)c2N2CCCC2)c1	11µM*	-13%	-4%	28
Nc1nc2c(nc(Sc3ccc(Cl)cc3)n2C2OC(CO)C(O)C2O)c(=O)[nH]1 (configuration not stated)	nt	0%	1%	nt
C[C@@]12CC[C@@H]3[C@H](CCC4=CC(=O)CC[C@]43C)[C@@H]1CC[C@@H]2C(=O)Cn1cnc2c(=S)nc[nH]c21	?	-7%	3%	nt
